Data from PubChem BioAssay (NCATS).
Calls of active or inactive are those of the source. Calls come from the whole dose curve; as a rule, active = well fitted curve in the direction sought with a large enough effect; inconclusive = small, poorly fitted or top-dose-only effect, or effect the other way, or another doubt; inactive = no such curve, though single readings can be large or run the other way.

assay: qHTS of Nrf2 Activators: LOPAC Validation (AID 624149); details: Nrf2/ARE reporter cell assay; series mostly up to 46.1 µM
Text: Many diseases have some form of oxidative stress injury and ties to inflammation, causing a host of problems for the patient. The antioxidant response element (ARE) plays an important role in alleviating the harmful effects of oxidative stress. The antioxidant response element (ARE) is a transcriptional regulatory element involved in the activation of genes coding for a number of antioxidant proteins and detoxifying enzymes. These enzymes work in concert to protect tissues from oxidative insults and chemical toxicities in human hepatocytes and immune cells. The protective effects of ARE activation are primarily triggered through Nrf2 (NF-E2-related factor) binding to and activating AREs. It is known that Nrf2 controls the production of over 250 antioxidant and detoxification proteins (Hu et al., 2006), thereby protecting tissues by increasing cellular antioxidant content and suppressing inflammatory signaling pathways. The transcription factor Nrf2 is a central link between oxidative chemicals, such as phenolic antioxidants and electrophilic compounds, and the activation of ARE. Nrf2 levels are constitutively low as a consequence of its interaction with Keap1, which targets its degradation (Zipper and Mulcahy, 2002). Electrophiles react with key cysteine residues in Keap1, releasing Nrf2 and allowing its translocation to the nucleus. Once within the nucleus, Nrf2 complexes with coactivators such as p300, and binds to the AREs to induce gene transcription of cytoprotective enzymes, resulting in the prevention of toxicity. Activation of Nrf2 protects tissues by increasing cellular antioxidant content and suppressing inflammatory signaling pathways. Identifying novel and potent Nrf2 activators by using the AREc32 cell line to detect ARE activation by small molecules will lead to the identification and development of probes to study protective pathways in multiple tissues. These specific probes are essential to study the ARE pathway, and eventually to determine whether this pathway does activate genes that could protect against a host of diseases, including cardiovascular diseases, obesity, diabetes, Alzheimer's, and Parkinson's disease.
This project's aim is to identify novel and potent Nrf2 activators by using the AREc32 cell line to detect ARE activation by small molecules, which will lead to the identification and development of probes to study the ARE pathway.
NIH Chemical Genomics Center [NCGC]
NIH Molecular Libraries Probe Centers Network [MLPCN]
Assay Submitter (PI): Curtis Klaassen, University of Kansas Medical Center
5 uL of 1000 cells/well of AREc32_Fluc cells are seeded into 1536-well plate in OPTI-MEM medium with 5% FBS. The plates are incubated overnight at 37 deg C with 5% CO2. Then through pin tool transfer, 23 nL of compounds are added to each well before a 24 hr incubation at 37 deg C with 5% CO2. After the addition of 2.5 uL of Steady-Glo. the plates are kept at RT for 30 min, before they are read on the ViewLux

Compound	outcome
NCCc1ccc(O)cc1	inactive
CC(NC(C)(C)C)C(=O)c1cccc(Cl)c1 (stereo not given)	inactive
COc1ccc2c(c1OC)C(=O)O[C@H]2[C@@H]1c2cc3c(cc2CCN1C)OCO3	inactive
CCCCC/C=C\C/C=C\C/C=C\C/C=C\CCCC(=O)NCC(=O)O	inactive
CC(C)N(CCC(C(N)=O)(c1ccccc1)c1ccccn1)C(C)C (stereo not given)	inactive
CN1C(=O)CCS(=O)(=O)C1c1ccc(Cl)cc1 (stereo not given)	inactive
Cc1ncsc1CCCl	inactive
O=C(O)CCCc1ccc(N(CCCl)CCCl)cc1	inactive
O=C(CCCN1CCC2(CC1)C(=O)NCN2c1ccccc1)c1ccc(F)cc1	inactive
CC(C)(C)NCC(O)c1ccccc1Cl (stereo not given)	inactive
C=C(C)[C@H]1CN[C@H](C(=O)O)[C@H]1CC(=O)O	inactive
O=c1[nH]oc2c1CCNC2	inactive
CCC1(c2ccc(N)cc2)CCC(=O)NC1=O (stereo not given)	inactive
CC(C)c1cccc(C(C)C)c1O	inactive
O=P1(N(CCCl)CCCl)NCCCO1 (stereo not given)	inactive
